The values below come from PubChem BioAssay (NCATS).

Each structure is given as a SMILES string. Records with an inconclusive call do not appear. Unmarked numbers belong to inactive results. Calls of active or inactive are those of the source. Calls follow the shape of the dose curve; as a rule, active = well fitted inhibition curve with a large enough effect; inconclusive = small, poorly fitted or top-dose-only effect; inactive = no such curve, though single readings can be large or run the other way.
Potency is read from the fitted curve at half-maximal effect.

The nature of this experiment: BET inhibitor-based combinations targeting novel dependencies in MECOM-rearranged (r) AML: MV-4-11 cell line (AID 2202233). Also: nearly all actives have a fitted effect of over 45% in size.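 As to viability, % of control: plate controls were DMSO for no effect and blank wells for full effect.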 The settings on record: MV-4-11 AML viability, CellTiter-Glo luminescence, 48 h; series mostly up to 46 µM; viability, % of control: at the top concentration. In short, it runs like this: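 Using pin-tool transfer, drugs were added in 11 doses to cells (500/well), incubated 48 hr, and assessed with CellTiter-Glo. Z-AUC is a mean-centring transformation applied separately to each screened line.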
A general note: ATP-based viability assays read luminescence as a measure of living cells.
On to `COc1cc(C)[nH]c(=O)c1CNC(=O)c1c(C)n([C@H](C)C2CCN(CC(F)(F)F)CC2)c2ccccc12`, for which the “viability, % of control” value was 93.1%.
Regarding `COc1cc([C@@H]2c3cc4c(cc3[C@@H](O)C3COC(=O)C32)OCO4)cc(OC)c1O` (some centres undefined), the Potency was 0.372 µM (active).
As to `C=C[C@H]1CN2CCC1C[C@@H]2[C@@H](O)c1ccnc2ccccc12` (some centres undefined), the Potency is 5.9 µM (active).
For the compound `C[C@@H](C1CC[C@@]2(O)C3=CC(=O)[C@@H]4C[C@@H](O)[C@@H](O)C[C@]4(C)[C@H]3CC[C@]12C)[C@H](O)CCC(C)(C)O` (some centres undefined), the “viability, % of control” value was 106%.
Same read-out and setting: for `COc1cc2cc(c1Cl)N(C)C(=O)C[C@H](OC(=O)C(C)C)[C@]1(C)O[C@@H]1[C@H](C)[C@@H]1C[C@@](O)(NC(=O)O1)[C@H](OC)/C=C/C=C(\C)C2` the value was 3.34%.
As for `O=C(NCC1CCOCC1)c1cnc(Nc2ccc(Cl)cc2Cl)nc1C(F)(F)F`, the Potency is 14.8 µM (active).
Turning to `C[C@]12CC[C@H](O)CC1=CC[C@@H]1[C@@H]2CC[C@]2(C)C(=O)CC[C@@H]12`, the “viability, % of control” value was 101%.
On the same count and under the same terms, for `C[C@]12CC[C@H]3[C@@H](CCC4=CC(=O)CC[C@@]43C)[C@H]1CC[C@H]2OC(=O)CCC1CCCC1` the value was 97.5%.
`COC[C@H]1OC(=O)c2coc3c2[C@@]1(C)C1=C(C3=O)[C@@H]2CC[C@H](O)[C@@]2(C)C[C@H]1OC(C)=O`: the Potency is 5.9 µM (active).
Regarding `CC(C)C[C@H](CN)CC(=O)O`, the “viability, % of control” value was 133%.
On the same count and under the same terms, the value for `CN1C(=O)[C@@H](NC(=O)[C@H](CCC(F)(F)F)[C@H](CCC(F)(F)F)C(N)=O)N=C(c2ccccc2)c2ccccc21` was 116%.
In the case of `C[C@@H]1CC[C@@]2(OC1)O[C@H]1C[C@H]3[C@@H]4CC=C5C[C@@H](O[C@@H]6O[C@H](CO)[C@@H](O[C@@H]7O[C@@H](C)[C@H](O)[C@@H](O)[C@H]7O)[C@H](O)[C@H]6O[C@@H]6O[C@@H](C)[C@H](O)[C@@H](O)[C@H]6O)CC[C@]5(C)[C@H]4CC[C@]3(C)[C@H]1[C@@H]2C`, the Potency was 5.9 µM (active).
Same read-out and setting: for `C[C@@]12OC(=O)[C@]1([C@@H](O)[C@@H]1C=CCCC1)NC(=O)[C@@H]2CCCl` the value was 0.0235 µM (active); for `C[C@H]1CCC/C=C/C2C[C@H](O)C[C@H]2[C@H](O)/C=C/C(=O)O1` (some centres undefined), 0.263 µM (active).
